In the library only some 3.7% were active in any assay of this set; here they are far more common.
Nrf2 ARE act: qHTS of Nrf2 Activators | Potency, µM (highest dose often 46.1 µM), without a hit: at the top dose activation, usual class: activators | AID 624171, 2012 | 410,000 compounds, 0.31% hits | AREc32 ARE-luciferase reporter (MCF7-derived line), luminescence, 24 h; further: % of control where 0% means no effect; nearly all actives have a fitted effect of over 65% in size
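Each well held 1000 AREc32 cells, which were incubated with compound for 24 hr at 37 deg C after overnight attachment, and ARE reporter activity was quantified by firefly luciferase luminescence.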
A549 tox-1: Nrf2 qHTS screen for inhibitors: counterscreen for cytotoxicity; A549 ARE-Fluc cells, CellTiter-Fluor viability, 18-24 h; Potency, µM (doses to about 46 µM), for the others: at the highest dose activity change, negative = cytotoxicity, usual class: inhibitors; 390,000 compounds, 0.16% hits; further: on the % scale 0 is the no-effect control and ±100 the full control effect
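Cytotoxicity counterscreen: CellTiter-Fluor fluorescence was measured in A549 ARE_Fluc cells after 18-24 h of compound exposure in a concentration series. The subsequent BugLite luminescent read reports ARE-luciferase activity.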
ELG1 DNA repair: qHTS screen for small molecules that inhibit ELG1-dependent DNA repair in human embryonic kidney (HEK293T) cells expressing luciferase-tagged ELG1. 330,000 compounds, 2.3% hits. Potency, µM (doses to about 46.1 µM), inactives show top-dose activity change, negative = inhibition, usual class: inhibitors. HEK293T ELG1-luciferase reporter, luminescence, 16 h; DNA damage induced by 5-fluorouridine. AID 504467, 2011; further: on the % scale 0 is the no-effect control and ±100 the full control effect; nearly all actives have a fitted effect of over 55% in size
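Step one: seed 2,000 cells per well. Step two: pin-transfer compound or DMSO alongside 5-fluorouridine. Step three: incubate 16 hr, 37 °C, 5% CO2. Step four: add ONE-Glo, wait 30 min, read luminescence.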
Nrf2 block: Nrf2 qHTS screen for inhibitors | A549 ARE-Fluc reporter, luciferase luminescence, 18-24 h | Potency, µM (top dose mostly 46 µM), without a hit: at the highest dose activity change, negative = inhibition, most hits filed as inhibitors | 360,000 compounds, 2.1% hits; further: on the % scale 0 is the no-effect control and ±100 the full control effect; nearly all actives have a fitted effect of over 60% in size
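A549 ARE_Fluc cells, 5000/well, 5% FBS OPTI-MEM; compounds in dose-response, 18-24 h at 37 °C/5% CO2; CellTiter-Fluor viability read (Ex 405/Em 525), then BugLite luciferase luminescence = Nrf2 activity.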
FLuc enzyme inh: Nrf2 qHTS screen for inhibitors: Purified Fluc Biochemical Counterscreen for Hit Validation. shares compounds with Nrf2 block. purified firefly luciferase, luminescence inhibition. AID 720522, 2013. 1,400 compounds, 4% hits. Potency, µM (series often up to 57.5 µM), inactives show at the top dose activity change, negative = inhibition, actives largely listed as inhibitors; further: on the % scale 0 is the no-effect control and ±100 the full control effect; nearly all actives have a fitted effect of over 65% in size
Target sequence (P08659 whole entry, looked up): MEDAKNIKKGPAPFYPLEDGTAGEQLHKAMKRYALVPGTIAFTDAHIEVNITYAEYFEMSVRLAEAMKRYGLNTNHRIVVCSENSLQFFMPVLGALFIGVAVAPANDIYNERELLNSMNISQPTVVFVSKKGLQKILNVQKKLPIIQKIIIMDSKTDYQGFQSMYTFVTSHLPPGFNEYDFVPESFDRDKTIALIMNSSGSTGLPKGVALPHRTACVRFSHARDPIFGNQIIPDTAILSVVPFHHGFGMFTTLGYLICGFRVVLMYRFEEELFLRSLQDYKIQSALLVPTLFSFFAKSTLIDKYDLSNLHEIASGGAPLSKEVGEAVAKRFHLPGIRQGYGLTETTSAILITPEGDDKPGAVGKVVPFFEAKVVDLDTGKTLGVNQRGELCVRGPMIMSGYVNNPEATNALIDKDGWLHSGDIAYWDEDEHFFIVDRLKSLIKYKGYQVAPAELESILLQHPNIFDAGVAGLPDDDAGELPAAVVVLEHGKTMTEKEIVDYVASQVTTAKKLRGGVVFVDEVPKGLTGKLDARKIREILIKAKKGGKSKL
A549 tox-2: Nrf2 qHTS screen for inhibitors: A549 ARE-Fluc Cytotoxicity Counterscreen for Hit Validation | shares compounds with Nrf2 block | A549 ARE-Fluc cells, cytotoxicity counterscreen | Potency, µM (doses to about 46.1 µM), for inactives: at the top dose activity change, negative = cytotoxicity, actives largely listed as inhibitors | 1,400 compounds, 2% hits;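 further: cells exposed to compounds for 18 to 24 hours; on the % scale 0 is the no-effect control and ±100 the full control effect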
ARE-Fluc inh: Nrf2 qHTS screen for inhibitors: Nrf2 A549 ARE-Fluc Confirmation Assay for Hit Validation. shares compounds with Nrf2 block. A549 ARE-firefly luciferase reporter, luminescence. Potency, µM (top dose mostly 46.1 µM), inactives show at the top dose activity change, negative = inhibition, actives largely listed as inhibitors. 1,400 compounds, 74% hits. AID 720524, 2013; further: on the % scale 0 is the no-effect control and ±100 the full control effect; nearly all actives have a fitted effect of over 65% in size
ELG1 Luc conf: HTS assay for small molecules that inhibit ELG1-dependent DNA repair in human embryonic kidney (HEK293T) cells expressing luciferase-tagged ELG1: Hit Confirmation; shares compounds with ELG1 DNA repair; HEK293T ELG1-luciferase levels, luminescence; cells co-treated with 5-fluorouridine; Potency, µM (top dose mostly 46.1 µM), inactives show at the top dose activity change, negative = inhibition, most hits filed as inhibitors; 670 compounds, 68% hits; AID 624248, 2012; further: on the % scale 0 is the no-effect control and ±100 the full control effect; nearly all actives have a fitted effect of over 55% in size
ELG1 MMS Luc: confirmation of human ELG1 repair inhibitors, MMS stimulated. shares compounds with ELG1 DNA repair. HEK293T luciferase-tagged ELG1 level, MMS stimulated. Potency, µM (titrated, usually from 46.1 µM), for inactives: top-dose activity change, negative = inhibition, hits mostly inhibitors. 670 compounds, 53% hits; further: on the % scale 0 is the no-effect control and ±100 the full control effect; nearly all actives have a fitted effect of over 60% in size
ELG1 5-FU: qHTS screen for small molecules that inhibit ELG1-dependent DNA repair: Hit Confirmation with 5FU Viability. shares compounds with ELG1 DNA repair. cell viability with 5-FU, ELG1-dependent repair. Potency, µM (top dose mostly 46.1 µM), inactives show at the top dose activity change, negative = viability loss, most hits filed as cytotoxic. 670 tested, under 10 active;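 further: ELG1-luc HEK293T cells cotreated with 5-fluorouridine at 10 µM final; viability measured 16 h after compound addition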
ELG1 MMS viab: qHTS screen for small molecules that inhibit ELG1-dependent DNA repair: Hit Confirmation with MMS Viability; AID 624251, 2012; shares compounds with ELG1 DNA repair; Cell viability with MMS, ELG1-dependent DNA repair; 670 compounds, 33% hits; Potency, µM (highest dose often 46.1 µM), without a hit: top-dose activity change, negative = viability loss, hits mostly cytotoxic;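 further: ELG1-luc HEK293T cells co-treated with 10 µM MMS; viability read 16 h after compound addition; on the % scale 0 is the no-effect control and ±100 the full control effect; nearly all actives have a fitted effect of over 60% in size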
ELG1 unstim viab: qHTS screen for small molecules that inhibit ELG1-dependent DNA repair: Hit Confirmation with Unstimulated Viability Assay. shares compounds with ELG1 DNA repair. cell viability counter-screen, unstimulated, luminescence. Potency, µM (doses to about 45.9 µM), inactives show top-dose activity change, negative = loss of viability, actives largely listed as cytotoxic. 900 compounds, 8% hits. AID 624252, 2012;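 further: compound exposure lasted 16 hours before reading; on the % scale 0 is the no-effect control and ±100 the full control effect; nearly all actives have a fitted effect of over 55% in size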
* marks the source's active call; other numbers are inactive results; ? = inconclusive; nt = no result shown. The call rests on the fitted dose curve; in most records, active means well fitted curve in the direction sought with a large enough effect; inconclusive means small, poorly fitted or top-dose-only effect, or another doubt; inactive means no such curve, though single readings can be large; an effect the other way counts as inactive or inconclusive. Potency means the concentration at half of the fitted maximal effect.

SMILES	Nrf2 ARE act	A549 tox-1	ELG1 DNA repair	Nrf2 block	FLuc enzyme inh	A549 tox-2	ARE-Fluc inh	others
CCCCCCCCNc1ncnc2ccccc12	4%	?	?	5.8µM*	-1%	-2%	7.3µM*
COc1ccc(OC)c(NC(=O)C(=O)N/N=C(\C)CC(=O)Nc2ccc(Cl)cn2)c1	0%	1%	20%	-5%	nt	nt	nt
Fc1ccccc1CNc1ncnc2sccc12	3%	-22%	2.9µM*	4.1µM*	1%	-5%	5.2µM*	ELG1 Luc conf=?;ELG1 MMS Luc=4.4µM*;ELG1 5-FU=-3%;ELG1 MMS viab=3.1µM*;ELG1 unstim viab=?
CCCn1c(=O)c(C(=O)NNS(=O)(=O)c2ccc(C)cc2)c(O)c2ccccc21	0%	-8%	6%	?	nt	nt	nt
Cc1sc2ncnc(NC3CCN(Cc4ccccc4)CC3)c2c1C	3%	?	2.1µM*	4.6µM*	2%	-14%	5.8µM*	ELG1 Luc conf=?;ELG1 MMS Luc=1.3µM*;ELG1 5-FU=-4%;ELG1 MMS viab=1.6µM*;ELG1 unstim viab=?
CN1C(=O)C2(NCCc3c2[nH]c2ccccc32)c2ccccc21 (configuration not stated)	3%	-16%	-10%	0%	nt	nt	nt
CCCCNC(=O)C(CC)(ONc1ccccc1C(F)(F)F)c1ccccc1 (configuration not stated)	?	8%	-2%	-6%	nt	nt	nt
CCc1c(C)nc2ncnn2c1NCCc1ccc(Cl)cc1	3%	-11%	?	7.3µM*	1%	-12%	4.6µM*
O=[N+]([O-])c1ccc2ncnc(N3CCN(Cc4ccc5c(c4)OCO5)CC3)c2c1	-1%	-20%	2.1µM*	8.2µM*	-2%	-11%	16µM*	ELG1 Luc conf=5µM*;ELG1 MMS Luc=13µM*;ELG1 5-FU=-11%;ELG1 MMS viab=25µM*;ELG1 unstim viab=?
O=S(=O)(c1ccc2c(c1)OCCO2)N1CCN(c2ncnc3sccc23)CC1	9%	-29%	4.6µM*	2.3µM*	0%	2%	nt	ELG1 Luc conf=13µM*;ELG1 MMS Luc=2µM*;ELG1 5-FU=?;ELG1 MMS viab=1.8µM*;ELG1 unstim viab=?
O=c1[nH]c(=O)n([C@@H]2O[C@H](CO)[C@@H](O)[C@H]2O)cc1F	nt	nt	nt	nt	0%	?	46%	ELG1 unstim viab=?
COc1ccc2c(c1)CCc1c(C(=O)Nc3c(C)nn(Cc4ccc(Cl)cc4)c3C)noc1-2	0%	-2%	nt	-13%	nt	nt	nt
COC(=O)c1c(C)oc2ccc(N(C(=O)Oc3ccccc3)S(=O)(=O)c3ccc(C(C)(C)C)cc3)cc12	0%	-2%	nt	2.3µM*	2%	-4%	5.2µM*
Cc1ccc(Nc2nc(N)nc(CCl)n2)cc1	?	-4%	-23%	12%	nt	nt	nt
CC1(C)CC(=O)C2=C(C1)OC1=C(C(=O)CC(C)(C)C1)C2c1cc([N+](=O)[O-])cc([N+](=O)[O-])c1O	4%	?	?	?	nt	nt	nt
COc1ccc(S(=O)(=O)N2CCCC(C(=O)N3CCN(Cc4ccccc4)CC3)C2)cc1Cl (configuration not stated)	-1%	nt	nt	nt	nt	nt	nt
Cc1cc(C)nc(SCC(=O)Nc2ccnc3ccccc23)n1	3%	?	?	1.2µM*	-2%	-9%	-24%
Cc1ccc2c(C)c(C(=O)N3CCN(c4ncccn4)CC3)oc2c1C	3%	6%	-6%	-10%	nt	nt	nt
O=C(COc1ccc2c(-c3ccccc3)cc(=O)oc2c1)Nc1cccnc1	0%	1%	?	2.3µM*	-17%	-6%	1.8µM*
Cc1cccc(Cn2ncc3c4sc(C)cc4n(C)c3c2=O)c1	nt	-3%	nt	-14%	nt	nt	nt
CCN1/C(=C\c2ccc3cc(C)ccc3[n+]2CC)Sc2cc(C)c(C)cc21	-1%	?	?	8.2µM*	-7%	?	1.8µM*
CC(=O)C12CCCCC1CC1[C@@H]3CC(C)C4=CC(=O)CC[C@]4(C)C3CC[C@@]12C (some centres not stated)	0%	12%	-27%	?	nt	nt	nt
COc1cccc2c1C(=O)c1c(O)c3c(c(O)c1C2=O)CC(O)(C(C)=O)CC3OC1CC(N(C)C)C(O)C(C)O1 (configuration not stated)	-1%	?	nt	2.3µM*	-25%	?	1µM*

Compound activity: PubChem BioAssay, National Center for Advancing Translational Sciences (NCATS)
